Results as given in PubChem BioAssay (NCATS).
Results filed as inconclusive are left out. A call without a number means that no potency is given here. Active and inactive are the calls of the source. Unless noted, calls follow the shape of the full dose curve.

biological target: Glucocorticoid receptor (Homo sapiens) (UniProt P04150); experiment: qHTS assay for small molecule antagonists of glucocorticoid receptor signaling (AID 588533; active = well fitted inhibition curve with a large enough effect in the signal ratio, with a control signal flat, not every such curve was filed as active; the % refers to the signal ratio;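 also: cells stimulated with 2 nM dexamethasone as agonist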); details: HeLa MMTV-bla, GRE beta-lactamase ratio, antagonist mode, 18 h; series mostly up to 76.8 µM
Outline: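 Antagonist-mode qHTS: compound titrations added to GRE-bla HeLa cells, then dexamethasone 2 nM final; 18 h, 37 C. CCF4 FRET fluorescence normalized to dexamethasone and DMSO; IC50 from Hill fit.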

Sequence of Glucocorticoid receptor (Homo sapiens) (P04150 whole entry, looked up): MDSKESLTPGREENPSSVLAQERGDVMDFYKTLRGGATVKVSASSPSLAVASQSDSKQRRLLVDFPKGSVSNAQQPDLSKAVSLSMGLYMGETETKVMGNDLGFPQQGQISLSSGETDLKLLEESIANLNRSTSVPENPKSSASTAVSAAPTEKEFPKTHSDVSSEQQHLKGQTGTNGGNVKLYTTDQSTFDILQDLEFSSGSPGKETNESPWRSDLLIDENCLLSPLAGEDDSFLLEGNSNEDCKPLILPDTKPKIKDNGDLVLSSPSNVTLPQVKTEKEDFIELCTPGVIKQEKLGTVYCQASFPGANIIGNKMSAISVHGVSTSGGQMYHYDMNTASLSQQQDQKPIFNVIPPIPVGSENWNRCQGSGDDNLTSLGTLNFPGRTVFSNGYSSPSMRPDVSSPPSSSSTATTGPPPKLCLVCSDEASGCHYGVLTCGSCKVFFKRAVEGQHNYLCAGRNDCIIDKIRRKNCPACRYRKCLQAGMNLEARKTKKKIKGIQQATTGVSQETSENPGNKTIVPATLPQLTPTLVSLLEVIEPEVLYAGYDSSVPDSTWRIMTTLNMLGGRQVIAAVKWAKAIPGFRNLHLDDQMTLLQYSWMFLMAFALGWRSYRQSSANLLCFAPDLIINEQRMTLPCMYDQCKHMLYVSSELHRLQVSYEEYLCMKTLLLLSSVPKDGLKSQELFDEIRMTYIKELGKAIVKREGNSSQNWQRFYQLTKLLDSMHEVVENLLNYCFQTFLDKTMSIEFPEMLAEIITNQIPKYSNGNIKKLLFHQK

Q: With `CCOP(=S)(S)OCC` as the compound, how does the Potency read?
A: inactive

Q: How did the Potency turn out when `CCCCN(CC)C(=O)SCCC` was run?
A: inactive

Q: With `O=[N+]([O-])c1ccc(Oc2ccc(C(F)(F)F)cc2[N+](=O)[O-])cc1` as the compound, how does the Potency read?
A: inactive

Q: How did the Potency turn out when `C=CC1(C)OC(=O)N(c2cc(Cl)cc(Cl)c2)C1=O` (centres undefined) was run?
A: inactive

biological target: Peroxisome proliferator-activated receptor delta (Homo sapiens) (UniProt Q03181); experiment: qHTS assay for small molecule agonists of peroxisome proliferator-activated receptor delta signaling (AID 588534); details: HEK293T PPARdelta-UAS-bla, beta-lactamase ratio, 18 h; series mostly up to 76.7 µM
Outline: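 Agonist-mode qHTS; reporter cells, 5 hrs 37 C pre-incubation; compound titration, 18 hrs 37 C; CCF4 dye, 2 hrs RT; fluorescence read. EC50/efficacy via Hill fit.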

Sequence of Peroxisome proliferator-activated receptor delta (Homo sapiens) (Q03181 whole entry, looked up): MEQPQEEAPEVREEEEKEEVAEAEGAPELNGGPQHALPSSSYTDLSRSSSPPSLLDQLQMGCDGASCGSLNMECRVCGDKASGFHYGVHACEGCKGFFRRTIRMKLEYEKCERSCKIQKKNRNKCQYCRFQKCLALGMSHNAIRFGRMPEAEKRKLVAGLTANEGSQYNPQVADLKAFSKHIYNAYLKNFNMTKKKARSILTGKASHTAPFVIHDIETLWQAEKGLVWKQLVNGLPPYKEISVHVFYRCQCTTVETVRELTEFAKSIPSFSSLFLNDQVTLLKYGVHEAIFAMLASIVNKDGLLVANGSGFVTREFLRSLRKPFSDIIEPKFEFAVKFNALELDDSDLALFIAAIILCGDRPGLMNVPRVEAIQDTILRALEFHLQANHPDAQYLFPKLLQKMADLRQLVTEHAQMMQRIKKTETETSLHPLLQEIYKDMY

Q: How did the outcome turn out when `O=S(=O)(c1ccc(O)cc1)c1ccc(O)cc1` was run?
A: inactive

Q: How did the outcome turn out when `CCOP(=O)(O)C(N)=O` was run?
A: inactive

Q: With `CCOc1nc(NC)nc(NC(=O)NS(=O)(=O)c2ccccc2C(=O)OC)n1` as the compound, how does the outcome read?
A: inactive

Q: Which outcome does the source give for `CCOP(=S)(OCC)SCC(=O)NC(C)C` here?
A: inactive

Q: For `NS(=O)(=O)C(F)(F)C(F)(F)C(F)(F)C(F)(F)C(F)(F)C(F)(F)C(F)(F)C(F)(F)F`, which outcome is on record?
A: inactive

Q: Which outcome does the source give for `Clc1ccc([C@]2(Cn3cncn3)C[C@@H](Br)CO2)c(Cl)c1` here?
A: inactive

Q: For `CCOP(=O)(SC(C)CC)SC(C)CC` (centres undefined), which outcome is on record?
A: inactive

Q: With `CNC(=O)Oc1cccc2c1OC(C)(C)C2O` (centres undefined) as the compound, how does the outcome read?
A: inactive

Q: For `C/C(=N\C(N)=O)N(C)Cc1ccc(Cl)nc1`, which outcome is on record?
A: inactive

Q: `FC(F)(F)c1ccc(OCCCOc2c(Cl)cc(OCC=C(Cl)Cl)cc2Cl)nc1` was tested. Which outcome did it give?
A: inactive

Q: For `Cc1ccccc1C(=O)Nc1cccc(OC(C)C)c1`, which outcome is on record?
A: inactive

Q: How did the outcome turn out when `CCOC1Oc2ccc(OS(C)(=O)=O)cc2C1(C)C` (centres undefined) was run?
A: inactive

Q: For `Nc1ccc([N+](=O)[O-])cc1Cl`, which outcome is on record?
A: inactive

Q: Which outcome does the source give for `CCCCC(CC)C(=O)Cl` (centres undefined) here?
A: inactive

Q: How did the outcome turn out when `CCNc1nc(NC(C)(C)C)nc(SC)n1` was run?
A: inactive

Q: For `CCOP(=O)(OCC)SCSCC`, which outcome is on record?
A: inactive

Q: Which outcome does the source give for `CCOP(=O)(OCC)SCSC(C)(C)C` here?
A: inactive

Q: With `CNC(=O)Oc1ccc(N(C)C)c(C)c1` as the compound, how does the outcome read?
A: inactive

Q: With `COC(=O)c1ccccc1CS(=O)(=O)NC(=O)Nc1nc(OC)cc(OC)n1` as the compound, how does the outcome read?
A: inactive

Q: With `CCOP(=S)(OCC)Oc1cnc2ccccc2n1` as the compound, how does the outcome read?
A: inactive

Q: `CCOP(=S)(S)OCC` was tested. Which outcome did it give?
A: inactive

Q: With `CCCCN(CC)C(=O)SCCC` as the compound, how does the outcome read?
A: inactive

Q: How did the outcome turn out when `O=[N+]([O-])c1ccc(Oc2ccc(C(F)(F)F)cc2[N+](=O)[O-])cc1` was run?
A: inactive

Q: For `C/C=C(\C)C(=O)O[C@H]1C[C@@H](OC(C)=O)[C@@]2(C(=O)OC)CO[C@H]3[C@@H](O)[C@@](C)([C@]45O[C@@]4(C)[C@H]4C[C@@H]5O[C@@H]5OC=C[C@@]54O)[C@H]4[C@]1(CO[C@]4(O)C(=O)OC)[C@@H]32`, which outcome is on record?
A: inactive

Q: How did the outcome turn out when `C=CC1(C)OC(=O)N(c2cc(Cl)cc(Cl)c2)C1=O` (centres undefined) was run?
A: inactive
